# Laboratory results: ChEMBL document CHEMBL3433997, “St. Jude Leishmania screening dataset” (2016)
# How the values were obtained:
# Format in all cases: functional
# [1] = biological target: Solute carrier family 2, facilitated glucose transporter member 1 (Homo sapiens) (UniProt P11166); experiment: ST_JUDE_LEISH: Cytotoxicity at 2uM final concentration against transgenic Leishmania Mexicana promastigotes LmGLUT1 that are glucose transport deficient and complemented with the human glucose transporter GLUT1. Activity is measured by DNA content using SYBR green in vitro
# Solute carrier family 2, facilitated glucose transporter member 1 (Homo sapiens), sequence (P11166 whole entry): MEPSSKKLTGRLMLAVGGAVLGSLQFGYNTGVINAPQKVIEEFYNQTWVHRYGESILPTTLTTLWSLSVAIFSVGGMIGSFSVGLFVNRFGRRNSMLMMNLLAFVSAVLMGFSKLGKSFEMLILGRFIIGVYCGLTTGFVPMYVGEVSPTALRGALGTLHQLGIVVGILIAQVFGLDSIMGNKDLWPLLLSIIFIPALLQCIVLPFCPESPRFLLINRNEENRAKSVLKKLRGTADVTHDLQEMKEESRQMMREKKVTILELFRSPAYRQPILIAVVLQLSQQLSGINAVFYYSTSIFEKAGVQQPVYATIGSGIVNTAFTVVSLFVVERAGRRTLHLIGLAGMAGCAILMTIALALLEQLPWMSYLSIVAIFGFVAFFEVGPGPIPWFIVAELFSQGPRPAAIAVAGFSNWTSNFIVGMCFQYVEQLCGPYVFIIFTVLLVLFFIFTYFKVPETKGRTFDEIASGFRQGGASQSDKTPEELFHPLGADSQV
# [2] = biological target: Hexose transporter 1 (Plasmodium falciparum) (UniProt O97467); experiment: ST_JUDE_LEISH: Cytotoxicity at 2uM final concentration against transgenic Leishmania Mexicana promastigotes LmPfHT that are glucose transport deficient and complemented with the Plasmodium falciparum hexose transporter. Activity is measured by DNA content using SYBR green in vitro
# [3] = biological target: Glucose transporter (Leishmania mexicana) (UniProt O61059); experiment: ST_JUDE_LEISH: Cytotoxicity at 2uM final concentration against transgenic Leishmania Mexicana promastigotes LmGT2 that are glucose transport deficient and complemented with the L. Mexicana glucose transporter 2. Activity is measured by DNA content using SYBR green in vitro
Structure (SMILES),inhibition [1],inhibition [2],inhibition [3]
COc1ccc(O)c(Cc2cnc3nc(N)[nH]c(=O)c3c2C)c1,1.02%,0.5%,4.01%
CCc1c[nH]c2c(N3CCCS3(=O)=O)cc(C(=O)N[C@@H](Cc3ccccc3)[C@H](O)CNC3CCCCC3)cc12,-0.09%,2.13%,3.39%
CCCN1CCN(CCNc2c3ccccc3nc3ccccc23)CC1,96.4%,97.2%,94.2%
CC(C)(C)c1ccc(NC(=O)c2ccc(CN3CCCN(Cc4ccc(F)cc4)CC3)cc2)cc1,2.24%,-1.93%,1.74%
CCCCN1CC[C@@H](CCC(O)c2ccnc3ccc(OCCC(C)C)cc23)[C@@H](CC)C1 (stereo partly drawn),1.18%,4.04%,3.24%
Cc1ccc(O)c(CN2CCCC(COC(c3ccc(F)cc3)c3ccc(F)cc3)C2)c1 (stereo not drawn),2.33%,-0.35%,-4.12%
N#Cc1cc([N+](=O)[O-])ccc1-n1nc(-c2cccc(Cl)c2)n(Cc2ccco2)c1=S,1.94%,1.56%,-3.52%
c1ccc(CNCc2ccc(-c3ccc(-c4nc5ccccc5[nH]4)cc3)cc2)cc1,20.4%,12.9%,10%
CCc1cn(CCOC)c2ccc(C(=O)N[C@@H](Cc3ccccc3)[C@H](O)CNC(C)(C)CCCC(C)C)cc12,0.24%,1.3%,1.51%
CCOC(=O)c1ccc(NC(=O)N[C@H]2CCN(CCCCCNC(=O)/C=C/c3ccc(Cl)c(Cl)c3)C2)cc1,4.4%,2.51%,5.84%
CN(Cc1ccccc1)C(=O)CCNS(=O)(=O)c1cc(Br)cnc1N,2.6%,3.87%,6.07%
COCCSc1nc2scc(C)c2c(=O)n1Cc1cccc(OC)c1,3.26%,4.92%,4.9%
COc1ccc(Cn2c(Nc3cccc(C(F)(F)F)c3)nc3cc(C(=O)NCCN4CCCC4)cnc32)cc1Cl,13.2%,12.9%,15.6%
Cc1cc(NCCC(=O)Nc2ccccc2)nc(NCCOc2ccccc2)n1,-0.01%,-0.67%,-1.58%
CCCOc1ccc2ccccc2c1CNCCCCCCNCc1c(OCCC)ccc2ccccc12,2.66%,1.04%,-1.19%
NC1=NC(Cc2ccccc2)(c2ccncc2)C(=O)N1CCCc1ccccc1 (stereo not drawn),3.32%,3.32%,2.03%
